Compound activity from PubChem BioAssay.
ELG1 repair inh – qHTS screen for small molecules that inhibit ELG1-dependent DNA repair in human embryonic kidney (HEK293T) cells expressing luciferase-tagged ELG1 | Potency, µM (doses to about 46.1 µM), for the others: at the highest dose activity change, negative = inhibition, usual class: inhibitors | 2.3% of 330,000 active | HEK293T ELG1-luciferase reporter, luminescence, 16 h; DNA damage induced by 5-fluorouridine; further: potency means the concentration at half of the fitted maximal effect; nearly all actives have a fitted effect of over 55% in size
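In this reporter screen, reduction of luminescence relative to DMSO vehicle indicated activity. Compounds and 5-fluorouridine were added together to 2,000 cells per well, incubated for 16 hr at 37 °C, then developed with ONE-Glo.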
IL1B secr inh – qHTS for Inhibitors of Inflammasome Signaling: IL-1-beta AlphaLISA Primary Screen; THP-1 LPS/ATP IL-1B secretion, AlphaLISA, 16 h; hits give low values; activity change, % at 57.5 µM; 4.7% of 360,000 active; AID 743279, 2014; in the data active means activity change below about -50%; inconclusive means mostly about -30% to -49%
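THP-1 cells pretreated 1 hr with compounds (up to 57.5 uM final), then stimulated with LPS (250 ng/mL final) plus ATP (1.25 mM final); secreted IL-1B measured by AlphaLISA after 16 hr, decreased signal indicating inhibition.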
DT40 TDP1 no CPT – qHTS for Inhibitors of human tyrosyl-DNA phosphodiesterase 1 (TDP1): qHTS in cells in absence of CPT. DT40 Tdp1-/- hTDP1 cells, no CPT, ATP luminescence, 48 h. Potency, µM (highest dose often 46.2 µM), for inactives: at the top dose activity change, negative = growth inhibition, most hits filed as inhibitors. 15% of 420,000 active. AID 686978, 2013; further: potency means the concentration at half of the fitted maximal effect; nearly all actives have a fitted effect of over 55% in size
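DT40 Tdp1-/-;hTDP1 cells, no CPT (DMSO vehicle only), 400 cells/well; compounds pin-transferred; ≥48 hr, 37 °C; CellTiter-Glo 30 min RT dark, luminescence read.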
DT40 TDP1 CPT – qHTS for Inhibitors of human tyrosyl-DNA phosphodiesterase 1 (TDP1): qHTS in cells in presence of CPT; chicken DT40 Tdp1-/-;hTDP1 cells + 20 nM CPT, ATP luminescence, 48 h; Potency, µM (titrated, usually from 46.2 µM), for the others: at the highest dose activity change, negative = growth inhibition, most hits filed as inhibitors; 12% of 420,000 active; further: potency means the concentration at half of the fitted maximal effect; nearly all actives have a fitted effect of over 55% in size
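Cell growth measured by CellTiter-Glo luminescence after a minimum 48 h, 37 C compound exposure with 20 nM CPT in Tdp1-knockout DT40 cells stably expressing hTDP1, seeded 400/well; qHTS titration format.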
HT1080 IDH1KD tx – qHTS for induction of synthetic lethality in tumor cells producing 2HG: qHTS for the HT-1080-IDH1KD cell line | HT-1080 IDH1 knockdown viability, ATP luminescence, 48 h | Potency, µM (titrated, usually from 46.1 µM), inactives show top-dose activity, negative = toxicity, most hits filed as cytotoxic | 2% of 360,000 active;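 further: potency means the concentration at half of the fitted maximal effect; 0% = DMSO wells and -100% = cell-free medium wells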
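CellTiter-Glo luminescence after 48 h compound exposure at 37 degrees C of IDH1-knockdown HT-1080 cells in 5% FBS RPMI. %Activity scaled between DMSO wells and cell-free media wells, with curves fitted and assigned curve classes.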
HT1080-NT tox – qHTS for induction of synthetic lethality in tumor cells producing 2HG: qHTS for the HT-1080-NT fibrosarcoma cell line; HT-1080-NT fibrosarcoma viability, CellTiter-Glo ATP luminescence, 48 h; Potency, µM (highest dose often 46.1 µM), for the others: at the highest dose activity, negative = less viability, actives largely listed as cytotoxic; 1.6% of 360,000 active; AID 686970, 2013;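 further: NT is the 2HG producing partner of a matched IDH1 knockdown line; potency means the concentration at half of the fitted maximal effect; 0% = DMSO-treated cells and -100% = media-only wells without cells; nearly all actives have a fitted effect of over 55% in size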
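Viability of the 2HG-overproducing fibrosarcoma line after 48 hours of compound exposure at 37 degrees C was determined by luminescence with CellTiter-Glo, and concentration-effect curves were then fitted and categorized.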
The depositor's hits bear a star; ? = inconclusive; . = not tested or not shown; ! = not active in a repeat; [ ] = another dose, or the depositor's remark. Only some compounds are listed: those with a hit (about 19% of all), similar ones and a draw of the others. Unless noted, the call rests on the fitted dose curve; in most records, active means well fitted curve in the direction sought with a large enough effect; inconclusive means small, poorly fitted or top-dose-only effect, or another doubt; inactive means no such curve, though single readings can be large; an effect the other way counts as inactive or inconclusive. Unless noted, on the % scale 0 is the no-effect control and ±100 the full control effect.

SMILES	ELG1 repair inh	IL1B secr inh	DT40 TDP1 no CPT	DT40 TDP1 CPT	HT1080 IDH1KD tx	HT1080-NT tox
Cc1ccc(-c2nn3c(C)nnc3c3ccccc23)cc1S(=O)(=O)N(C)CCO	?	2.1	?	?	-1.3%	-1.6%
CCCCCCSc1ccc(-c2nc3ccc(C)cn3c2NCc2ccccc2)cc1OC	?	-52.7*!	18.4µM*	16.4µM*	?	-24.0%
CC(C)(C)OC(=O)C[C@H]1C/C=C\C[C@H](CC(=O)N[C@H](CO)Cc2ccccc2)C(=O)N[C@@H](Cc2ccccc2)COC1=O	?	0.0	14.6µM*	16.4µM*	2.5%	17.5%
COc1ccc(CCN=C(N)Nc2nc(C)cc(C)n2)cc1	?	-20.4	7.31µM*	7.31µM*	-4.5%	-27.7%
CCOC(=O)c1nnn(C(CC)C(=O)Nc2c(C)cccc2C)c1C(=O)OCC (stereo unspecified)	.	.	-3.8%	-4.2%	.	.
CC[C@]1(C(=O)OC)[C@H]2C(=O)N(Cc3ccccc3)C(=O)[C@H]2[C@H]2CN=C(SC)N21	7.4%	-9.5	-16.5%	-13.9%	-1.5%	-0.4%
CCc1ccc(C(=O)NC2=NC(c3ccccc3F)CC(=O)N2)cc1 (stereo unspecified)	.	.	2.3%	-7.9%	.	.
O=C(Nc1c(F)c(F)c(F)c(F)c1F)c1ccc(Br)o1	.	-3.2	?	-21.7%	0.2%	-3.6%
COc1ccccc1Nc1c2c(nc3ccc(NC(=O)c4cccc(F)c4)cc13)CCCC2	.	.	2.59µM*	5.8µM*	.	.
Oc1ccc(C=Nc2cccc3ccccc23)c(O)c1	-13.4%	-17.1	-18.2%	?	?	-6.2%
CCOc1ccc(CNC(=O)c2cnc3sc(N4CCCCCC4)nn3c2=O)cc1OC	.	.	-26.6%	-16.8%	.	.
CCOC(=O)C1(C(=O)OCC)C(C)CC(=O)N1c1ccccc1OC (stereo unspecified)	.	9.5	8.3%	-11.2%	10.4%	13.5%
O=C(COc1ccc2ccccc2c1)NCCn1ccc2ccccc21	5.5%	-14.0	20.6µM*	?	-7.6%	0.0%
COc1ccccc1-c1noc2c1C(=O)N(C(=O)OC(C)(C)C)CC2	.	20.5	-6.9%	-8.2%	-7.4%	3.0%
O=C(CN1CCc2cc3c(cc2C1)OCCCO3)Nc1ccc(F)cc1	?	7.3	?	?	-6.7%	-17.3%
COc1ccccc1-c1nnc(Sc2nc([N+](=O)[O-])nn2C)o1	?	-100.1*	16.4µM*	?	3.98µM*	12.6µM*
Cc1cccc(NC(=O)N2CCN3CCCCC3C2)c1C (stereo unspecified)	.	.	2.7%	4.2%	.	.
CC1(C)Oc2ccc3ccc(=O)oc3c2/C(=C/Nc2ccccc2)C1=O	?	-58.9*	-28.0%	?	-28.0%	-24.7%
CC(=O)c1cccc(NC(=O)CN2C(=O)c3ccccc3Sc3ncccc32)c1	.	.	8.2µM*	16.4µM*	.	.
O=C1OC(c2ccccc2)(c2cc(Br)ccc2O)c2ccccc21 (stereo unspecified)	.	-91.5*	?	18.4µM*	20.6µM*	16.4µM*
Cc1nn(C)cc1S(=O)(=O)Nc1cccc(Cl)c1	-3.7%	14.8	-3.2%	-0.8%	3.6%	-2.8%
Cc1[nH]c(=O)[nH]c(=O)c1S(=O)(=O)Nc1cccc(C(F)(F)F)c1	-3.6%	6.0	10.6%	-1.8%	3.1%	4.2%
O=c1c2cc(Cl)ccc2[nH]c(=S)n1Cc1ccco1	14.2%	39.7	?	?	11.2µM*	7.94µM*
CN(C)CCN(C(=O)CCS(=O)(=O)c1ccccc1)c1nc2c(F)cccc2s1	10.2%	9.6	16.3%	-27.6%	-1.6%	-3.8%
CNC(C)C#Cc1ccc2sc3cccc(OC)c3c(=O)c2c1 (stereo unspecified)	?	-80.5*	14.6µM*	?	4.8%	-2.1%
SMILES	ELG1 repair inh	IL1B secr inh	DT40 TDP1 no CPT	DT40 TDP1 CPT	HT1080 IDH1KD tx	HT1080-NT tox
CCCCN(Cc1ccc(Cl)c(Cl)c1)c1ccc(Br)cn1	.	.	?	-2.7%	20.0%	8.5%
O=C(Cc1ccc(Br)cc1)Nc1nc2ccccc2[nH]1	5.2%	17.8	2.31µM*	6.51µM*	7.1%	-5.4%
COC(=O)Cc1c(C)[nH]n(-c2cc(Cl)cc(Cl)c2)c1=O	8.9%	-65.3*	2.1%	2.8%	?	?
O=C(NCCCCc1ccccc1)c1cccc(NC(=O)C2CC2)c1	.	-14.3	?	?	-1.4%	-1.5%
CCN(CC)c1ccc(N=Cc2cc(Br)ccc2O)cc1	?	-2.4	?	16.4µM*	?	?
Oc1ccccc1CNc1cccc2cccnc12	?	6.8	?	?	?	?
O=C(NCC(O)CO)c1c(I)c(C(=O)NCC(O)CO)c(I)c(N(CCO)C(=O)CO)c1I (stereo unspecified)	.	.	-11.3%[21.1 µM]	-1.3%[21.1 µM]	.	.
Cc1ccc(NC(=O)N2CCN(Cc3nc4ccc(C)cc4o3)CC2)c(Cl)c1	.	.	-2.4%	-3.3%	.	.
OC1(c2cccnc2)CCN(Cc2ccc3c(c2)CN(Cc2ccc4nsnc4c2)CCO3)CC1	.	.	?	-5.2%[9.04 µM]	.	.
CCOC(=O)c1ccc(NC(=O)CSc2nc3ccccc3c(=O)n2CCC(=O)NC2CCCCC2)cc1	.	.	-10.2%	-2.7%	.	.
O=[N+]([O-])c1ccc(-c2nc(-c3cccs3)c(-c3cccs3)[nH]2)cc1	20.6µM*	-80.7*	11.6µM*	11.6µM*	-18.1%	?
O=C1NC[C@H](Cc2ccccc2)N(CC2CCN(CCCCc3ccccc3)CC2)C1=O	.	-6.5	-24.8%	-15.8%	1.0%	-2.2%
O=[N+]([O-])c1cc([N+](=O)[O-])c(Oc2cccc(Cl)c2Cl)cc1NN1CCCCC1	0.1%	19.0	?	23.1µM*	11.4%	8.8%
Cc1ccc(S(=O)(=O)c2nnn3c2nc(N(C)Cc2ccccc2)c2cc(Cl)ccc23)cc1C	.	.	11.6µM*	13µM*	.	.
CC(C)CCNC(=O)CN1C(=O)c2cccnc2Oc2ccccc21	.	.	-18.0%	-4.0%	.	.
COc1ccc(CC(=O)Nc2nnc3n2CCS3)cc1	.	.	-11.4%	-16.0%	.	.
CC1CCCCN1CC(O)COCCC12CC3CC(CC(C3)C1)C2 (stereo unspecified)	-22.4%	-61.4*	18.4µM*	14.6µM*	?	?
